Assay results as given in PubChem BioAssay.
The source made the active and inactive calls.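 The calls were made as follows: active = normalized viability below 100% at a tested concentration; inactive = the rest.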

Assay: drug combination growth inhibition, ovarian cancer – cell-based, oncology-focused library, rucaparib conditional, profiling panel (AID 1508598)
Details: patient-derived ovarian cancer cells, CellTiter-Glo viability, 144 h, hits give low values

Measured: viability

C/C(=C\c1csc(C)n1)[C@H]1C[C@@H]2O[C@]2(C)CCC[C@H](C)[C@H](O)[C@@H](C)C(=O)C(C)(C)[C@H](O)CC(=O)O1
active: at 0.000305 µM, OCI-C5x cells, with rucaparib 10 µM, 100% = cells with rucaparib alone 47% | at 0.000305 µM, OCI-C5x cells, without rucaparib 25.7% | at 0.000305 µM, OCI-P5x cells, with rucaparib 20 µM, 100% = cells with rucaparib alone 57.2% | at 0.000305 µM, OCI-P5x cells, without rucaparib 15.5% | at 0.00122 µM, OCI-C5x cells, with rucaparib 10 µM, 100% = cells with rucaparib alone 36.1% | at 0.00122 µM, OCI-C5x cells, without rucaparib 27.1% | at 0.00122 µM, OCI-P5x cells, with rucaparib 20 µM, 100% = cells with rucaparib alone 48.9% | at 0.00122 µM, OCI-P5x cells, without rucaparib 17.2% | at 0.00488 µM, OCI-C5x cells, with rucaparib 10 µM, 100% = cells with rucaparib alone 39.5% | at 0.00488 µM, OCI-C5x cells, without rucaparib 27.9% | at 0.00488 µM, OCI-P5x cells, with rucaparib 20 µM, 100% = cells with rucaparib alone 48% | at 0.00488 µM, OCI-P5x cells, without rucaparib 17.6% | at 0.0195 µM, OCI-C5x cells, with rucaparib 10 µM, 100% = cells with rucaparib alone 34.8% | at 0.0195 µM, OCI-C5x cells, without rucaparib 27.5% | at 0.0195 µM, OCI-P5x cells, with rucaparib 20 µM, 100% = cells with rucaparib alone 47.2% | at 0.0195 µM, OCI-P5x cells, without rucaparib 16.3% | at 0.0781 µM, OCI-C5x cells, with rucaparib 10 µM, 100% = cells with rucaparib alone 35.3% | at 0.0781 µM, OCI-C5x cells, without rucaparib 27.6% | at 0.0781 µM, OCI-P5x cells, with rucaparib 20 µM, 100% = cells with rucaparib alone 45.8% | at 0.0781 µM, OCI-P5x cells, without rucaparib 16.3% | at 0.313 µM, OCI-C5x cells, with rucaparib 10 µM, 100% = cells with rucaparib alone 40.6% | at 0.313 µM, OCI-C5x cells, without rucaparib 35.3% | at 0.313 µM, OCI-P5x cells, with rucaparib 20 µM, 100% = cells with rucaparib alone 44.8% | at 0.313 µM, OCI-P5x cells, without rucaparib 15.9% | at 1.25 µM, OCI-C5x cells, with rucaparib 10 µM, 100% = cells with rucaparib alone 45.2% | at 1.25 µM, OCI-C5x cells, without rucaparib 38.5% | at 1.25 µM, OCI-P5x cells, with rucaparib 20 µM, 100% = cells with rucaparib alone 39.6% | at 1.25 µM, OCI-P5x cells, without rucaparib 16.1% | at 5 µM, OCI-C5x cells, with rucaparib 10 µM, 100% = cells with rucaparib alone 45.4% | at 5 µM, OCI-C5x cells, without rucaparib 40.3% | at 5 µM, OCI-P5x cells, with rucaparib 20 µM, 100% = cells with rucaparib alone 43.9% | at 5 µM, OCI-P5x cells, without rucaparib 15.4%
